Columns and labels:
Test in all cases: DAPPL (digital affinity profiling via proximity ligation, sequencing); 10 mM Tris-HCl pH 7.5, 50 mM NaCl, 1 mM DTT, 4% glycerol, room temperature, 30 min; GST-TFs on glutathione beads, 16-mer random dsDNA library, 0.1% formaldehyde crosslink after washing; high values mean tight binding
[1] = target: T1, FEV (Homo sapiens, UniProt Q99581 1-238); details: protein: recombinant; tags: N-terminal GST; dsDNA, one strand shown
T1 sequence: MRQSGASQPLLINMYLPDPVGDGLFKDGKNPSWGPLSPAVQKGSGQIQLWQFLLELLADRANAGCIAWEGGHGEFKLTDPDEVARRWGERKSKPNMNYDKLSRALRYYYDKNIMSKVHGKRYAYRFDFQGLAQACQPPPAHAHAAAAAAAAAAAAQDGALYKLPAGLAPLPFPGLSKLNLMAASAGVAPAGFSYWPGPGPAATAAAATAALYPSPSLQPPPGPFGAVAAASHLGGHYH
In short: (§1)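 Each value of binding signal is a hexamer's read frequency for a factor divided by the same hexamer's frequency in the tag-only sample. Barcoded, bead-captured GST fusions of human transcription factors made in yeast were pooled with that sample and incubated with 200 nmole of a random double-stranded 16-mer DNA library in Tris/NaCl/DTT/glycerol buffer at room temperature for 30 min. Washing, 0.1% formaldehyde crosslinking, proximity ligation, PCR and Illumina NextSeq500 sequencing followed.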

[2] = target: ETV5 (Homo sapiens, UniProt P41161 1-510); details: protein: recombinant; tags: N-terminal GST; dsDNA, one strand shown
Chain of ETV5 (P41161 whole entry): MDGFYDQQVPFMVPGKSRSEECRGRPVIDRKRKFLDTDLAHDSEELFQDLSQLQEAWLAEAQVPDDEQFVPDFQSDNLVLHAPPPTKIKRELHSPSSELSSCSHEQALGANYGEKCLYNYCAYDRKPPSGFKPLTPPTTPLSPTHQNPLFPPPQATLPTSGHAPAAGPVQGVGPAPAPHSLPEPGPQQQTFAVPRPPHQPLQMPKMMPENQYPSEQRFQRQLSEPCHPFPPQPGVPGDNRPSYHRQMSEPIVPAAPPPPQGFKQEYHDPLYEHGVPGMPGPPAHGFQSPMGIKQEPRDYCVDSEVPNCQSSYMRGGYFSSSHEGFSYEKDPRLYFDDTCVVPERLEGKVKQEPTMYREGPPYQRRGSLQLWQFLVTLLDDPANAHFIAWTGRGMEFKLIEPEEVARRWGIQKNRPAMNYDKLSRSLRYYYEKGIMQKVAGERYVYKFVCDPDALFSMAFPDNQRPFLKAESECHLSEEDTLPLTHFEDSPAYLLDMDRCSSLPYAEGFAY
In short: as §1

[3] = target: HSF1 (Homo sapiens, UniProt Q00613 1-529); details: protein: recombinant; tags: N-terminal GST; chain copies: 3; dsDNA, one strand shown
Chain of HSF1 (Q00613 whole entry): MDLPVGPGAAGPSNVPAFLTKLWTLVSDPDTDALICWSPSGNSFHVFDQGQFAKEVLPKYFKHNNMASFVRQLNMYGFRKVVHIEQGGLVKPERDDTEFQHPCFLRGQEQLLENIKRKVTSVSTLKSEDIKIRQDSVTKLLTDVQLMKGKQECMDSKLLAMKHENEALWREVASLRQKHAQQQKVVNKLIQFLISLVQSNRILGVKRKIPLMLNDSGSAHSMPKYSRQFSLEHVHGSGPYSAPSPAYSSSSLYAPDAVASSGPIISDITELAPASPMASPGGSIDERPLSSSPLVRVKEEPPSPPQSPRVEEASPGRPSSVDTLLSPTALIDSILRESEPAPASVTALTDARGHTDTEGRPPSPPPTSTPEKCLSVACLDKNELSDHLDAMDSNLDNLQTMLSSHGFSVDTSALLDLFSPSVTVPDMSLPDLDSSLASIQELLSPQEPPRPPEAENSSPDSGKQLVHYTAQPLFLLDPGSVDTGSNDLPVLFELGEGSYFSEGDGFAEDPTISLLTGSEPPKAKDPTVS
In short: as §1

[4] = target: T2, SPIC (Homo sapiens, UniProt Q8N5J4 1-248); details: protein: recombinant; tags: N-terminal GST; dsDNA, one strand shown
T2 sequence: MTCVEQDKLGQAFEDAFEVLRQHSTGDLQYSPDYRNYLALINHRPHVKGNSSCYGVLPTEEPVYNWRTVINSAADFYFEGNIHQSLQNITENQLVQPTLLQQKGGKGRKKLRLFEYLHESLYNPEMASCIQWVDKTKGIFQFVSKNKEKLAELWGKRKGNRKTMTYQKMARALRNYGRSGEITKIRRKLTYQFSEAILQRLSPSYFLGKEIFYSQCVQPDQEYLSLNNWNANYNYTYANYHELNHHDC
In short: as §1

[5] = target: ELF4 (Homo sapiens, UniProt Q99607 1-663); details: protein: recombinant; tags: N-terminal GST; dsDNA, one strand shown
Chain of ELF4 (Q99607 whole entry): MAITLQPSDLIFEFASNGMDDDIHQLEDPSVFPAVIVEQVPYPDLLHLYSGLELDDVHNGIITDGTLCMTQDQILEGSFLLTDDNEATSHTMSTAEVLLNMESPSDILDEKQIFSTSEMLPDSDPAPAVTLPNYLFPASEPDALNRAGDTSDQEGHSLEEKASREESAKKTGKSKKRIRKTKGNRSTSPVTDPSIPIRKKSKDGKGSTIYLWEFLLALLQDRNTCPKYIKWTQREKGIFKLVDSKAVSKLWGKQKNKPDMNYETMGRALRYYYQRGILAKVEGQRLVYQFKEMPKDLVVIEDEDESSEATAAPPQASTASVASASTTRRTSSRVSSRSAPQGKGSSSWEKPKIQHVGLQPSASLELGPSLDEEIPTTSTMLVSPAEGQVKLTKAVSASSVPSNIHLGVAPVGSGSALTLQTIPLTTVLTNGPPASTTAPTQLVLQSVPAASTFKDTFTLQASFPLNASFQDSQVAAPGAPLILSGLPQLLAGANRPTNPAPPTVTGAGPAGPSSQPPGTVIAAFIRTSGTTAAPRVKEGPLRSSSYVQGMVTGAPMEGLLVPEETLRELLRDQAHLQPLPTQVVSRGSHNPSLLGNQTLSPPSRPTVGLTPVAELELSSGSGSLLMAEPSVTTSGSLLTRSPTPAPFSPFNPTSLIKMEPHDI
In short: as §1

[6] = target: T3, ELK4 (Homo sapiens, UniProt P28324-2 1-405); details: protein: recombinant; tags: N-terminal GST; dsDNA, one strand shown
T3 sequence: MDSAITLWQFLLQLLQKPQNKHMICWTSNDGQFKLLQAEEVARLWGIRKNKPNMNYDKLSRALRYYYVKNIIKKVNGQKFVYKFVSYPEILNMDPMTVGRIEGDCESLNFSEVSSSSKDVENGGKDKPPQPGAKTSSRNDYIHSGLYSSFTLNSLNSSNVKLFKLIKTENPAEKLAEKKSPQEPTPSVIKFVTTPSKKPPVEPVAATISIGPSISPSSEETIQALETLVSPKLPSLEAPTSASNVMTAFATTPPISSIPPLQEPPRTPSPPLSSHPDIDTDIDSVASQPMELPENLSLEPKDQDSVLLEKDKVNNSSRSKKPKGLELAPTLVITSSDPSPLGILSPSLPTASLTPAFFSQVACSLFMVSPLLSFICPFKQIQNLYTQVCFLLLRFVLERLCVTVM
In short: as §1

[7] = target: T4, ETV2 (Homo sapiens, UniProt O00321 1-342); details: protein: recombinant; tags: N-terminal GST; dsDNA, one strand shown
T4 sequence: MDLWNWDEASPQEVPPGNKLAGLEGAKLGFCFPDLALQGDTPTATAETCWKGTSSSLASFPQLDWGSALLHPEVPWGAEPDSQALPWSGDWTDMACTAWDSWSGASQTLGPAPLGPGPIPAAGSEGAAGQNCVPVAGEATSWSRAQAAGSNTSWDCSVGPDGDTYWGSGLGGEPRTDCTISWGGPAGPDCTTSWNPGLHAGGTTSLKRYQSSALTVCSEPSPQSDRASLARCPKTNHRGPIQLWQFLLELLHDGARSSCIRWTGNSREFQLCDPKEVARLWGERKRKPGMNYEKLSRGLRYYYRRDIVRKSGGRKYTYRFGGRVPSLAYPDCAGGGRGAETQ
In short: as §1

[8] = target: T5, ELF3 (Homo sapiens, UniProt P78545 1-371); details: protein: recombinant; tags: N-terminal GST; dsDNA, one strand shown
T5 sequence: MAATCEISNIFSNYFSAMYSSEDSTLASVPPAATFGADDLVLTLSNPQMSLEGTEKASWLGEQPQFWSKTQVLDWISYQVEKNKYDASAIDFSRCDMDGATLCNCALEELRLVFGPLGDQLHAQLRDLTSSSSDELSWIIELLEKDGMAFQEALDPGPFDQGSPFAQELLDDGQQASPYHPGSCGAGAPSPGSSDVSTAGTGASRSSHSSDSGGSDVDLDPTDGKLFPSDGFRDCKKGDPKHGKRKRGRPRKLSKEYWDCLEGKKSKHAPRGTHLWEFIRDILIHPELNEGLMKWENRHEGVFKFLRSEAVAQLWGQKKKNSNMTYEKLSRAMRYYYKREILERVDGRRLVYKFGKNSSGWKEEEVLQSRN
In short: as §1

[9] = target: CRX (Homo sapiens, UniProt O43186 1-299); details: protein: recombinant; tags: N-terminal GST; dsDNA, one strand shown
Chain of CRX (O43186 whole entry): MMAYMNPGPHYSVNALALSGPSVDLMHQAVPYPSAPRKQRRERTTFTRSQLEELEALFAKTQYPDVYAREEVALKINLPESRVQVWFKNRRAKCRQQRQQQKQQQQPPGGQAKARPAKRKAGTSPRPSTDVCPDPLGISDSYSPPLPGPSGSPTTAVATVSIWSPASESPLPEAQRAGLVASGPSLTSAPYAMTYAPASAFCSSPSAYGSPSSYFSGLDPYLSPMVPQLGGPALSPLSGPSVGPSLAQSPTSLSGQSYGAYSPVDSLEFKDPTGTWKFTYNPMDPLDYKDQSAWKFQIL
In short: as §1

[10] = target: ETV1 (Homo sapiens, UniProt P50549 1-477); details: protein: recombinant; tags: N-terminal GST; dsDNA, one strand shown
Chain of ETV1 (P50549 whole entry): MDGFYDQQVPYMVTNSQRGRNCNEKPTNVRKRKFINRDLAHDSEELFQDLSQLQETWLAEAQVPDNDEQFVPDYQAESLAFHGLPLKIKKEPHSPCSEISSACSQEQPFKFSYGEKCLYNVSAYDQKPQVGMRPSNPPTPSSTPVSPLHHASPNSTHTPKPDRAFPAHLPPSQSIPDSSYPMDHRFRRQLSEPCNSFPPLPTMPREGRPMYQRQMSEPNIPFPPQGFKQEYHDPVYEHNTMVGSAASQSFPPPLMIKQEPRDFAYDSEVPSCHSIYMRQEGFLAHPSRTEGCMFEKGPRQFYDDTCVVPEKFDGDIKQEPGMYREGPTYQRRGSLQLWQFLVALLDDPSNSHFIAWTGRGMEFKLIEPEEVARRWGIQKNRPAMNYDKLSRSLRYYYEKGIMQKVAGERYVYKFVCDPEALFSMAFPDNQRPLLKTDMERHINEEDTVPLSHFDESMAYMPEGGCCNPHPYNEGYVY
In short: as §1

[11] = target: T6, ERF (Homo sapiens, UniProt P50548 1-548); details: protein: recombinant; tags: N-terminal GST; dsDNA, one strand shown
T6 sequence: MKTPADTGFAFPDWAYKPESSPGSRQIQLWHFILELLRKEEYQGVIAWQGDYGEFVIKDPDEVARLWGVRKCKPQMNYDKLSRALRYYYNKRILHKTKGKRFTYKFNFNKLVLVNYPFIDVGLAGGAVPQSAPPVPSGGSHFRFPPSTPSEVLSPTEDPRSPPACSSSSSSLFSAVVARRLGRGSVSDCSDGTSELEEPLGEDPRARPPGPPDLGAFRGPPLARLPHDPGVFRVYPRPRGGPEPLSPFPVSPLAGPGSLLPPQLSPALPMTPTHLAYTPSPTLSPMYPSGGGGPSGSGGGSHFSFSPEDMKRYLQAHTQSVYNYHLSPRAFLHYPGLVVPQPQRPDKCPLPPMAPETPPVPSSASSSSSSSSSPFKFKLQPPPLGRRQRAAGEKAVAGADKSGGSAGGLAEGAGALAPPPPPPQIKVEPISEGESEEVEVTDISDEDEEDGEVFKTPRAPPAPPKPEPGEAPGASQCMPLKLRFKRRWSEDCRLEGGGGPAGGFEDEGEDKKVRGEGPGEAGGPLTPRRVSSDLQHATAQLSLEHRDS
In short: as §1

[12] = target: T7, ETV3L (Homo sapiens, UniProt Q6ZN32 1-361); details: protein: recombinant; tags: N-terminal GST; dsDNA, one strand shown
T7 sequence: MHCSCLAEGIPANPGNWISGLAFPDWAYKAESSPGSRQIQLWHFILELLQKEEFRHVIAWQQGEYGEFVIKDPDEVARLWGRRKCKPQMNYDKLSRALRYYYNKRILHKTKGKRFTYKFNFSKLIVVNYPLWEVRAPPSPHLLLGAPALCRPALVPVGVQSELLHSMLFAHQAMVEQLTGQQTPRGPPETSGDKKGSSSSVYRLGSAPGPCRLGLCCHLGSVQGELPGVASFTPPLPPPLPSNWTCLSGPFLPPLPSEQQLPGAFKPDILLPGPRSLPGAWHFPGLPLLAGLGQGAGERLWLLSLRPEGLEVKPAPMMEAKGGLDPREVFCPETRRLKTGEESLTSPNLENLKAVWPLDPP
In short: as §1

[13] = target: T8, ETS2 (Homo sapiens, UniProt P15036 1-469); details: protein: recombinant; tags: N-terminal GST; dsDNA, one strand shown
T8 sequence: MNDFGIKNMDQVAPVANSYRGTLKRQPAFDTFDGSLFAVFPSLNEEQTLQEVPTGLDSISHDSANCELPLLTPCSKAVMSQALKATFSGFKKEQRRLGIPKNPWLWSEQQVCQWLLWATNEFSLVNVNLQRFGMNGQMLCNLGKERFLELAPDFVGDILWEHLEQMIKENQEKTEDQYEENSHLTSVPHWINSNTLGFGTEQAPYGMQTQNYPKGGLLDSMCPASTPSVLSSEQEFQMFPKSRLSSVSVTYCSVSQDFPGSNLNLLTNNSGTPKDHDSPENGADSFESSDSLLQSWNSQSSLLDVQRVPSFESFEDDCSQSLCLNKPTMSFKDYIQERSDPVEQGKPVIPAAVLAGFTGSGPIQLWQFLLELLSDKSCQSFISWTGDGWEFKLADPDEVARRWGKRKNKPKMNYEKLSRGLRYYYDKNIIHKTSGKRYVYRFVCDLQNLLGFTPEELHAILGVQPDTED
In short: as §1

[14] = target: T9, SPDEF (Homo sapiens, UniProt O95238 1-335); details: protein: recombinant; tags: N-terminal GST; dsDNA, one strand shown
T9 sequence: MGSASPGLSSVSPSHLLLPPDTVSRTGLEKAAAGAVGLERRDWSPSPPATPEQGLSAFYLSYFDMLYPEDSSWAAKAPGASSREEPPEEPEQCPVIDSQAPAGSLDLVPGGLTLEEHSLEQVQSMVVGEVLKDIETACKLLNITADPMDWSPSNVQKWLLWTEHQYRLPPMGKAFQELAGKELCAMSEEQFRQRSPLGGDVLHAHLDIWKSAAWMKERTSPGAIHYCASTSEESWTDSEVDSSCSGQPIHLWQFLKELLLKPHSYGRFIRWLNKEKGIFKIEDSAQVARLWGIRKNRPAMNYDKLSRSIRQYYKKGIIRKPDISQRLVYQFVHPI
In short: as §1

[15] = target: T10, ETV7 (Homo sapiens, UniProt Q9Y603 1-341); details: protein: recombinant; tags: N-terminal GST; dsDNA, one strand shown
T10 sequence: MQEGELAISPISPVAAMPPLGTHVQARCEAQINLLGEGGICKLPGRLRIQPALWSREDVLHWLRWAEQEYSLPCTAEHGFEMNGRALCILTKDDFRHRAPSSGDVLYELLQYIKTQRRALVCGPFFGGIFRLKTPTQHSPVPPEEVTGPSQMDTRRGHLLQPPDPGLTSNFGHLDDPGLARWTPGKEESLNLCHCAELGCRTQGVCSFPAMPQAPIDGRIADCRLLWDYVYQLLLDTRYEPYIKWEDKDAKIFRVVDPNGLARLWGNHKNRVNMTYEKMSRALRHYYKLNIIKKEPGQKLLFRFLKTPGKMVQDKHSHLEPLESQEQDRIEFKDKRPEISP
In short: as §1

[16] = target: T11, ELF5 (Homo sapiens, UniProt Q9UKW6-2 1-255); details: protein: recombinant; tags: N-terminal GST; dsDNA, one strand shown
T11 sequence: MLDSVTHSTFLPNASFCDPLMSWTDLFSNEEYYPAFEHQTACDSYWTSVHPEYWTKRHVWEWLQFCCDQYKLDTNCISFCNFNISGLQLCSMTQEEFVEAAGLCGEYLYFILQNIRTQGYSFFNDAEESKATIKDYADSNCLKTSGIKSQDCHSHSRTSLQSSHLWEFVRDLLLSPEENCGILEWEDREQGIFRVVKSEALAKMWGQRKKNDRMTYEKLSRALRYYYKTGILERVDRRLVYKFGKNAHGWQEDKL
In short: as §1

[17] = target: T12, ETV3 (Homo sapiens, UniProt P41162-2 1-143); details: protein: recombinant; tags: N-terminal GST; dsDNA, one strand shown
T12 sequence: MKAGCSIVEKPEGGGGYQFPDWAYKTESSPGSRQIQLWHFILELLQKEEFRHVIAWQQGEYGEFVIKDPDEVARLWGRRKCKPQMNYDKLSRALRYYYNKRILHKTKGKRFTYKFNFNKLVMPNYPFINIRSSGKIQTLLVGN
In short: as §1

[18] = target: ETV6 (Homo sapiens, UniProt P41212 1-452); details: protein: recombinant; tags: N-terminal GST; dsDNA, one strand shown
Chain of ETV6 (P41212 whole entry): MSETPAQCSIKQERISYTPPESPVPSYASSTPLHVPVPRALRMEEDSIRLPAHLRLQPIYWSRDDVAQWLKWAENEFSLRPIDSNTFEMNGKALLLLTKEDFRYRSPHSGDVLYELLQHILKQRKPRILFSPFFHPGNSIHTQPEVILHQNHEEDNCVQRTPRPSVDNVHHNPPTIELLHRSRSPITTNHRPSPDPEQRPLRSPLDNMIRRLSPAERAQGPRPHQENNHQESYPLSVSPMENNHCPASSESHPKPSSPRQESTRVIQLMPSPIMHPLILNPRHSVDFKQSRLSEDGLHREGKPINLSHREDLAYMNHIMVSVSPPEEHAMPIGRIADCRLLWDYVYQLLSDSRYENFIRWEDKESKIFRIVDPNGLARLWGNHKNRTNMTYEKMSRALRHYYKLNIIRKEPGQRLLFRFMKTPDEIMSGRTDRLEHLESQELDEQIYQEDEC
In short: as §1

In the case of CATTTT, the binding signal [1] is reported as 1.19 fold enrichment (6-mer frequency, TF over GST control), the binding signal [2] is reported as 1.23 fold enrichment (6-mer frequency, TF over GST control) and the binding signal [3] is reported as 1.19 fold enrichment (6-mer frequency, TF over GST control). For the same sequence, the binding signal [4] was 1.18 fold enrichment (6-mer frequency, TF over GST control), the binding signal [5] was 1.32 fold enrichment (6-mer frequency, TF over GST control) and the binding signal [6] was 1.32 fold enrichment (6-mer frequency, TF over GST control). The binding signal [7] was 1.35 fold enrichment (6-mer frequency, TF over GST control), the binding signal [8] was 1.21 fold enrichment (6-mer frequency, TF over GST control) and the binding signal [9] was 1.04 fold enrichment (6-mer frequency, TF over GST control). For the same sequence, the binding signal [10] was 1.24 fold enrichment (6-mer frequency, TF over GST control), the binding signal [11] was 1.22 fold enrichment (6-mer frequency, TF over GST control) and the binding signal [12] was 1.24 fold enrichment (6-mer frequency, TF over GST control). For the same sequence, the binding signal [13] was 1.1 fold enrichment (6-mer frequency, TF over GST control), the binding signal [14] was 1.06 fold enrichment (6-mer frequency, TF over GST control) and the binding signal [15] was 1.2 fold enrichment (6-mer frequency, TF over GST control). The binding signal [16] was 1.22 fold enrichment (6-mer frequency, TF over GST control), the binding signal [17] was 1.18 fold enrichment (6-mer frequency, TF over GST control) and the binding signal [18] was 1.28 fold enrichment (6-mer frequency, TF over GST control).

Source: article PMC7862700, “An all-to-all approach to the identification of sequence-specific readers for epigenetic DNA modifications on cytosine”
